Key:
[1] = target: Protein kinase C gamma type (Homo sapiens) (UniProt P05129); details: at 1 µM;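 note: each value is an averaged percent inhibition of the enzyme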
[2] = target: T1, Protein kinase C iota type (Homo sapiens) (UniProt P41743); details: at 0.1 µM
T1 sequence (whole entry): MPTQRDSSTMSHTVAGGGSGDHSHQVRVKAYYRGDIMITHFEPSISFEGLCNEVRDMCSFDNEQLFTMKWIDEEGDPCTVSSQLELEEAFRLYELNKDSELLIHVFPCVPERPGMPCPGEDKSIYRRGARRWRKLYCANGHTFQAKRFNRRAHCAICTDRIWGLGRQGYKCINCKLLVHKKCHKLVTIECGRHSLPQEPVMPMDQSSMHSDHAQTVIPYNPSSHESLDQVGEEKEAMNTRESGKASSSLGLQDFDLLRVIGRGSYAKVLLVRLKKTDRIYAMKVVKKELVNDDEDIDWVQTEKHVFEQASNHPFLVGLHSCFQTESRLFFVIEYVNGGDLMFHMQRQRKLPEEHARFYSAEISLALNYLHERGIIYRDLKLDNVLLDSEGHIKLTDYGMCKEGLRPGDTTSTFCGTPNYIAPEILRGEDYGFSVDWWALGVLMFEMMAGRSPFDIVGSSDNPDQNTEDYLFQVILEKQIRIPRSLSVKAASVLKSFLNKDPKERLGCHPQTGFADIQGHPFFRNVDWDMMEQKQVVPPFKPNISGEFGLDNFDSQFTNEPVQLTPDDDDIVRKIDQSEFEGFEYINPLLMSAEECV

[3] = target: T1, Protein kinase C iota type (Homo sapiens); details: at 1 µM
[4] = target: Protein kinase C theta type (Homo sapiens) (UniProt Q04759); details: at 0.1 µM
[5] = target: Protein kinase C theta type (Homo sapiens) (UniProt Q04759); details: at 1 µM
[6] = target: Protein kinase C beta type (Homo sapiens) (UniProt P05771); details: at 0.1 µM
[7] = target: Protein kinase C beta type (Homo sapiens) (UniProt P05771); details: at 1 µM
[8] = target: T2, Serine/threonine-protein kinase D1 (Homo sapiens) (UniProt Q15139); details: at 0.1 µM
T2 sequence (whole entry): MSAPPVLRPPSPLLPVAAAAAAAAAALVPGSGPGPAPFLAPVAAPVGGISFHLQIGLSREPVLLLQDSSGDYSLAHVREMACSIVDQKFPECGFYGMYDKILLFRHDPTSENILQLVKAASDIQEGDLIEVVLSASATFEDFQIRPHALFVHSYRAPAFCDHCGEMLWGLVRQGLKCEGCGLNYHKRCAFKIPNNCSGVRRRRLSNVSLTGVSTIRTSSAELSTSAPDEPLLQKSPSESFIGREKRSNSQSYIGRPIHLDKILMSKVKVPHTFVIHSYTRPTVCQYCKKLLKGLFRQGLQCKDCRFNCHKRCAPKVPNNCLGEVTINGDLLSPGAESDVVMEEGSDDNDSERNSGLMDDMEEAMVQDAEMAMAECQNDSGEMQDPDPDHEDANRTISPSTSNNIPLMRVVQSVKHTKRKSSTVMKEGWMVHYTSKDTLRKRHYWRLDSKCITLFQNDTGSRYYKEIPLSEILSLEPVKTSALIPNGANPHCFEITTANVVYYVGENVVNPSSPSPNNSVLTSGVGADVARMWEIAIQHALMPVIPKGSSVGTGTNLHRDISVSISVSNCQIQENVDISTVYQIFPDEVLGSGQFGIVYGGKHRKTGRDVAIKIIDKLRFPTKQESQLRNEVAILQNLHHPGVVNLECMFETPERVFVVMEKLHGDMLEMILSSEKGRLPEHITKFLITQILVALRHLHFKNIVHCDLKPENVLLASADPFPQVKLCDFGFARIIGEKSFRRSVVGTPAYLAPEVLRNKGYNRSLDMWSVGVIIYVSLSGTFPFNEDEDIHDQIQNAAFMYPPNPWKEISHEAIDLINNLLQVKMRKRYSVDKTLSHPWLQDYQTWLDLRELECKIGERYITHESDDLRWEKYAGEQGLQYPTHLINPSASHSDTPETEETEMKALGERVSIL

[9] = target: T2, Serine/threonine-protein kinase D1 (Homo sapiens); details: at 1 µM
[10] = target: T3, Serine/threonine-protein kinase D2 (Homo sapiens) (UniProt Q9BZL6); details: at 0.1 µM;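 note: reported percent inhibition values are means, part of the GSK PKIS kinase panel screen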
T3 sequence (whole entry): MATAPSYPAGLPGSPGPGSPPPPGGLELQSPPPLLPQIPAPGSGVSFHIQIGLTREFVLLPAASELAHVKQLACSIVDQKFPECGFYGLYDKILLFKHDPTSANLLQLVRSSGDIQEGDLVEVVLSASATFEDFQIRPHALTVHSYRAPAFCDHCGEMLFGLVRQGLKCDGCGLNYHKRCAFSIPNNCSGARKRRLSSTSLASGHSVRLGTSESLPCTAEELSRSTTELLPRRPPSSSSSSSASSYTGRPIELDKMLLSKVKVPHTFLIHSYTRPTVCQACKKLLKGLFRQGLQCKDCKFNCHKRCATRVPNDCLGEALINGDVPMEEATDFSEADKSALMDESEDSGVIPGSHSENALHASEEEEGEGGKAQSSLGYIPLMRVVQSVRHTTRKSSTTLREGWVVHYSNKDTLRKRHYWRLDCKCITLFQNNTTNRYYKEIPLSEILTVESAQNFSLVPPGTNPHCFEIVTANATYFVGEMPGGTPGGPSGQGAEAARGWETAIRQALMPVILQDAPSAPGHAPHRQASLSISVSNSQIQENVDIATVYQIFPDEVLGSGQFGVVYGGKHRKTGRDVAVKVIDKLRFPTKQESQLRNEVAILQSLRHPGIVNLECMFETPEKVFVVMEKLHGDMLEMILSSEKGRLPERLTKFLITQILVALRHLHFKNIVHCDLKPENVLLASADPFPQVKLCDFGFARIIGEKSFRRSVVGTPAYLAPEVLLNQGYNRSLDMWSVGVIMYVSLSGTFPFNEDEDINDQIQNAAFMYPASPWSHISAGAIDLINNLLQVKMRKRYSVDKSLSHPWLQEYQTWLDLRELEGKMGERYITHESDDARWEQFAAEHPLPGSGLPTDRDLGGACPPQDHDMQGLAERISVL

Sequence of Protein kinase C theta type (Homo sapiens) (Q04759 whole entry, looked up): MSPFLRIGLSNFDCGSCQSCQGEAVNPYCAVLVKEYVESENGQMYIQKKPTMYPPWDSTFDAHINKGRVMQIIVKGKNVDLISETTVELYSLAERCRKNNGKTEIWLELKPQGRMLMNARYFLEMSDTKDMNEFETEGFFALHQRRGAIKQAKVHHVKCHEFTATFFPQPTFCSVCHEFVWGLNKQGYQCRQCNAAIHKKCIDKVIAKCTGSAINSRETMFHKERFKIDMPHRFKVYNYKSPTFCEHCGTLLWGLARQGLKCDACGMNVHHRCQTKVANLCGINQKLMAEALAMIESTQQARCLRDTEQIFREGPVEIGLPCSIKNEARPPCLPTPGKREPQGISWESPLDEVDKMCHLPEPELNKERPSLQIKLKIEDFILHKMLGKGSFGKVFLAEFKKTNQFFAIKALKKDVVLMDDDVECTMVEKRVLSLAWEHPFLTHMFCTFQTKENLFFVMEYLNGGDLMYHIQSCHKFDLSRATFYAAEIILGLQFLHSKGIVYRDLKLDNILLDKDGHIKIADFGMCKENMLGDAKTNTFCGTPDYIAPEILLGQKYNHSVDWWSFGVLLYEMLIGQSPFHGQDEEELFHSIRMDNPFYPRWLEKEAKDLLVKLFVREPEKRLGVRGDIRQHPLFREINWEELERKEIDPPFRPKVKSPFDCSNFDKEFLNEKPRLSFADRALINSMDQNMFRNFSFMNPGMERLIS
Sequence of Protein kinase C beta type (Homo sapiens) (P05771 2-671 limits assumed): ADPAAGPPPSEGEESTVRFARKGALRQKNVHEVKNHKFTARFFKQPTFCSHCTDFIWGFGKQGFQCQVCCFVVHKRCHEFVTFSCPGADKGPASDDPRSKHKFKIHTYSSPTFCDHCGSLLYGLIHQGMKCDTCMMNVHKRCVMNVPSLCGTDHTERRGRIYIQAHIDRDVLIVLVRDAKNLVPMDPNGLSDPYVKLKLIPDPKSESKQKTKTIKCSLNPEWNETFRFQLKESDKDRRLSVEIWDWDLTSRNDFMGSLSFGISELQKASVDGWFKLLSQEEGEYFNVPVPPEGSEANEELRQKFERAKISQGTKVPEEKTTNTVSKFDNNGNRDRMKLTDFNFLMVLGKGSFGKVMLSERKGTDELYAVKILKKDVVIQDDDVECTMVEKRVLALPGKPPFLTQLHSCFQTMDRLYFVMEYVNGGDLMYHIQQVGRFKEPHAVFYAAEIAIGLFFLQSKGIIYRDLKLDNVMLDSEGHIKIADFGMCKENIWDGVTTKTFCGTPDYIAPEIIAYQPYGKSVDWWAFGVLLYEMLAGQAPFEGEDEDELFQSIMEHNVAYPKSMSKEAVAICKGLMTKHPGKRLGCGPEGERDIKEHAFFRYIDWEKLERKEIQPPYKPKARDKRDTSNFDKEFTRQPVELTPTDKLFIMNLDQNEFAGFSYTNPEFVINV

Structure (SMILES) | inhibition [1] [%] | inhibition [2] [%] | inhibition [3] [%] | inhibition [4] [%] | inhibition [5] [%] | inhibition [6] [%] | inhibition [7] [%] | inhibition [8] [%] | inhibition [9] [%] | inhibition [10] [%]
Cc1ccc(O)cc1Nc1ccnc2ccc(S(C)(=O)=O)cc12 | 4.87 | 3.04 | 1.3 | 3.39 | 7.6 | 2.21 | 4.59 | 5.19 | 24.7 | 7.07
O=C1Nc2ccccc2/C1=C/Nc1ccc2[nH]c(=O)[nH]c2c1 | 4.72 | 1.72 | 0.7 | 2.03 | 4.75 | 1.79 | 2.19 | 4.45 | 16.5 | 5.28
c1ccc(Nc2ncc(-c3ccccc3)o2)cc1 | 4.48 | 1.64 | 0.9 | 1.93 | 2.27 | 1.46 | 2.63 | 4.37 | 7.71 | 4.47
Nc1nccc(-c2c(-c3ccc(F)cc3)nn3cc(C(F)(F)F)ccc23)n1 | -0.26 | -0.75 | -1.18 | -0.19 | -0.16 | -0.91 | 2.07 | 0.77 | 3.05 | 1.62
C[C@@H](Oc1cc(-n2cnc3ccc(OCC4CCN(C)CC4)cc32)sc1C(N)=O)c1ccccc1C(F)(F)F | 7.81 | -1.38 | 0.4 | 2.09 | 19.4 | 2.07 | 18.8 | -0.56 | 12.1 | 2.29
Oc1cccc(-c2nc(-c3ccccc3)[nH]c2-c2ccncc2)c1 | 5.82 | 1.08 | 0.18 | 2.11 | 3.65 | 0.99 | 7.1 | 3.05 | 5.51 | 3.64
CCOc1nccc2c1nc(-c1nonc1N)n2CC | 0.08 | 3.07 | 0.84 | 2.98 | 6.45 | 3.06 | 5.23 | 3.37 | 1.82 | 1.9
CCS(=O)(=O)c1ccc(OC)c(Nc2ncc(-c3cccc(OC)c3)o2)c1 | 3.87 | 1.8 | 3.38 | 1.22 | 0.3 | 0.6 | 2.93 | 2.32 | 4.41 | 2.35
O=S(=O)(CCOCc1ccc(-c2ccc3ncnc(Nc4ccc(OCc5cccc(F)c5)c(Cl)c4)c3c2)o1)c1ccccc1 | 1.98 | 0.8 | 0.31 | 0.62 | 0.48 | 0.96 | 1.53 | 1.15 | 2.02 | 1.72
CCS(=O)(=O)c1ccc(OC)c(Nc2nccc(N(C)c3ccc4c(C)n[nH]c4c3)n2)c1 | 3.15 | 2.77 | 2.66 | 2.68 | 2.9 | 1.61 | 2.71 | 4.99 | 6.33 | 4.18
Cc1ccc(NC(=O)CC2CC2)cc1-c1ccc(C(=O)NCC2CC2)cc1 | 6.55 | 0.93 | -0.03 | 2.09 | 2.23 | 1 | 2.35 | 2.3 | 3.9 | 2.89
NS(=O)(=O)c1cccc(-c2cc3ccncc3cc2OCc2ccccc2)c1 | 4.07 | 2.51 | 3.39 | 2.29 | 1.87 | 2.02 | 2.23 | 4.25 | 7.09 | 5.29
N#Cc1cccc(Nc2nccc(-c3cnn4ncccc34)n2)c1 | 31.2 | 0.78 | 1.84 | 3.95 | 14.2 | 6.33 | 30.2 | 7.68 | 49.5 | 7.36
Cc1ccc(C(=O)NC2CC2)cc1-c1ccc2[nH]ncc2c1 | 0.02 | -1.83 | -1.13 | -1.64 | 0.05 | -0.94 | -0.69 | -4.08 | -2.68 | -2.91
c1ccc(Cc2nc3ccc(Nc4ncnc5ccccc45)cc3[nH]2)cc1 | 2.9 | 0.63 | 0.68 | 1.76 | 2.47 | 0.1 | 0.12 | 2.88 | 6.43 | 2.49
COC(=O)Nc1nc2cc(Oc3ccc(NC(=O)Nc4cccc(Br)c4)cc3)ccc2[nH]1 | 0.29 | 1.23 | 0.06 | 1.7 | 1.69 | 0.71 | 2.06 | 2.15 | 4.31 | 4.58
